In PubChem BioAssay (Tox21):
Records with an inconclusive call do not appear. The source made the active and inactive calls. Unless noted, calls follow the shape of the dose curve; as a rule, active = well fitted curve in the direction sought with a large enough effect in the repeat runs; inconclusive = weak or mixed curves; inactive = no such curve, though single readings can be large; an effect the other way counts as inactive or inconclusive.

Tests used:
[1] = qHTS assay to identify small molecule antagonists of the estrogen related receptor (ERR) signaling pathway from Tox21 library - cell viability counter screen (AID 1224834); also: nearly all actives have a fitted effect of over 30% in size
In short: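 Cytotoxicity of test substances is gauged in the same ERR cells used for the antagonist screen, after 17.5 h of compound treatment at 37 C, by CellTiter-Fluor fluorescence measured after 30 min.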

[2] = target: Luciferin 4-monooxygenase (Photinus pyralis) (UniProt P08659); assay: qHTS assay to identify small molecule inhibitors of firefly luciferase (AID 1224835); also: nearly all actives have a fitted effect of over 25% in size
In short: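 Quantitative HTS format; KM concentrations of both substrates. Purified P. pyralis FLuc activity quantified from luminescence images.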

[3] = qHTS assay to identify small molecule agonists of the constitutive androstane receptor (CAR) signaling pathway - cell viability counter screen (AID 1224836); also: nearly all actives have a fitted effect of over 45% in size
In short: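 Multiplexed viability check: HepG2-CYP2B6-hCAR cells, 15-point compound dosing, 0.75 uM PK11195 final, 23 h at 37 C, CellTiter-Fluor fluorescence.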

[4] = qHTS assay to identify small molecule antagonists of the constitutive androstane receptor (CAR) signaling pathway - cell viability counter screen (AID 1224837); also: nearly all actives have a fitted effect of over 45% in size
In short: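 Multiplexed cytotoxicity read-out for the CAR antagonist screen: double-stable HepG2-CYP2B6-hCAR cells co-treated with 50 nM CITCO (final) and compound over 15 concentrations, incubated 23 hr, then assessed by CellTiter-Fluor fluorescence.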

[5] = target: Nuclear receptor subfamily 1 group I member 3 (Homo sapiens) (UniProt Q14994); assay: qHTS assay to identify small molecule antagonists of the constitutive androstane receptor (CAR) signaling pathway (AID 1224838); also: nearly all actives have a fitted effect of over 40% in size
In short: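 Compounds were titrated across 15 concentrations onto HepG2 cells double-stably expressing hCAR and a CYP2B6-2.2kb reporter, together with 50 nM CITCO (final). After 24 h at 37 C, luciferase activity was measured by luminescence.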

[6] = target: Nuclear receptor subfamily 1 group I member 3 (Homo sapiens) (UniProt Q14994); assay: qHTS assay to identify small molecule agonists of the constitutive androstane receptor (CAR) signaling pathway (AID 1224839);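 also: HepG2 cells stably carrying human CAR and a CYP2B6 luciferase reporter; nearly all actives have a fitted effect of over 15% in size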
In short: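 Using human hepatoma HepG2 cells engineered with hCAR and a CYP2B6-2.2kb reporter, 15-concentration compound series were incubated 24 h alongside PK11195 at 0.75 uM final, with luminescence quantified afterwards.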

[7] = qHTS assay to identify small molecule antagonists of the estrogen related receptor signaling pathway with the pleiotropic PPARgamma coactivator (PGC) from Tox21 10K library - cell viability counter screen (AID 1224840; active = well fitted cell-killing curve with a large enough effect in the repeat runs, not every such curve was filed as active; also: nearly all actives have a fitted effect of over 40% in size)
In short: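 Step one, plate 2,000 PGC/ERR cells per well; step two, incubate 6 h at 37 C/5% CO2; step three, pin-transfer compounds; step four, incubate 17.5 h; step five, add CellTiter-Fluor and read fluorescence after 30 min.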

[8] = qHTS assay to identify small molecule antagonists of the estrogen related receptor signaling pathway with the pleiotropic PPARgamma coactivator (PGC) from Tox21 10K library (AID 1224841; call rule not given here; also: actives are mostly falling curves and most rising ones were filed inactive; nearly all actives have a fitted effect of over 50% in size)
In short: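 Antagonism in this quantitative HTS is taken from loss of luciferase signal in PGC/ERR cells. Cells (2,000/well) are treated with compounds in DMSO after a 6 h settling period and read by One-Glo luminescence after 18 h.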

[9] = qHTS assay to identify small molecule agonists of the estrogen related receptor signaling pathway with the pleiotropic PPARgamma coactivator (PGC) from Tox21 10K library (AID 1224842); also: nearly all actives have a fitted effect of over 15% in size
In short: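 PGC/ERR reporter cells (NTP line) were seeded 2,000 per well, rested 6 h at 37 C/5% CO2, then pin-dosed with compounds in DMSO for 18 h at 37 C; luciferase read by One-Glo luminescence after 30 min at room temperature.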

[10] = target: Thyrotropin receptor (Homo sapiens) (UniProt P16473); assay: qHTS assay to identify small molecule agonists of the thyroid stimulating hormone receptor (TSHR) signaling pathway (AID 1224843; calls by dose curve; also: nearly all actives have a fitted effect of over 45% in size)
In short: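 Cell line HEK293 with TSHR; density 800/well. Exposure 30 min RT. Readout HTRF cAMP (cAMP-d2/anti-cAMP-cryptate), 1 h RT before reading.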

[11] = qHTS assay to identify small molecule agonists of the hypoxia (HIF-1) signaling pathway - cell viability counter screen (AID 1224844; calls by dose curve; also: nearly all actives have a fitted effect of over 50% in size)
In short: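 Tox21 10K compounds were added to HRE-bla ME-180 cells (0.5% dialyzed FBS) and incubated 17 hrs at 37C; ATP-based CellTiter-Glo luminescence then reported cell viability in the same wells.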

[12] = qHTS assay to identify small molecule agonists of H2AX (AID 1224845; active = well fitted activation curve with a large enough effect in the signal ratio in the repeat runs, not every such curve was filed as active; the % refers to the signal ratio)
In short: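 Wild-type CHO-K1 cells plated overnight, then exposed 3 hr at 37C to compounds at 15 concentrations (0.76% DMSO). Lysed, then HTRF anti-pH2AX(S139)-cryptate/anti-H2AX-d2 detection after 24 hr at room temperature; emissions 665 and 620 nm.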

[13] = qHTS assay to identify small molecule agonists of the hypoxia (HIF-1) signaling pathway (AID 1224846; active = well fitted activation curve with a large enough effect in the signal ratio in the repeat runs, not every such curve was filed as active; the % refers to the signal ratio)
In short: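 Steps: seed ME-180 HRE-bla cells (2,000/well, 0.5% dialyzed FBS); incubate 5 hrs at 37C; pin-transfer compounds or DMSO; incubate 17 hrs; add LiveBLAzer B/G substrate CCF4-AM; measure reporter activation by FRET.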

[14] = qHTS assay to identify small molecule agonists of H2AX - cell viability counter screen (AID 1224847; calls by dose curve; also: top concentration of the series differs between compounds; nearly all actives have a fitted effect of over 30% in size)
In short: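 After overnight plating of 1000 CHO-K1 cells per well, a 15-concentration compound series was applied for 3 hr at 37C. Luminescence from CellTiter-Glo, read following 30 min at room temperature, reflected cell viability.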

[15] = qHTS assay to identify small molecule antagonists of the estrogen related receptor (ERR) signaling pathway from Tox21 library (AID 1224848); also: nearly all actives have a fitted effect of over 50% in size
In short: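 Screening used an ERR reporter line supplied by NTP, exposed for 18 h at 37 C to library compounds delivered in DMSO. Signal was luciferase luminescence developed with ONE-Glo at room temperature for 30 min.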

[16] = qHTS assay to identify small molecule agonists of the estrogen related receptor (ERR) signaling pathway from Tox21 library (AID 1224849; calls by dose curve; also: nearly all actives have a fitted effect of over 15% in size); conditions: ERR reporter cell line, ONE-Glo luciferase, 18 h; at 92.4 µM (top of the series) unless noted
In short: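 Agonist signal is luciferase luminescence from an ERR reporter cell line treated 18 h at 37 C with DMSO-dissolved compounds, read 30 min after ONE-Glo addition at room temperature.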

[17] = qHTS RealTime-Glo MT Cell Viability Assay in HepG2 cells - 24 hour (AID 1224867); also: nearly all actives have a fitted effect of over 50% in size
In short: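 HepG2 suspension premixed with RealTime-Glo reagents is plated at 600 cells per well and left 5 h at 37 C/5% CO2. Compounds in DMSO then go in, and bioluminescence reflecting viable cell number is recorded over 40 h.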

[18] = qHTS RealTime-Glo MT Cell Viability Assay in HEK293 cells - 32 hour (AID 1224868)
In short: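 Reads taken at 0, 8, 16, 24, 32 and 40 h from the same wells. HEK293 cells (600/well) carried RealTime-Glo reagents from seeding, with compound added after a 5 h settle at 37 C.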

[19] = A CellTox Green Cytotoxicity Assay to monitor cytotoxicity in HEK293 cells - 0 hour (AID 1224869); also: nearly all actives have a fitted effect of over 50% in size
In short: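 Cytotoxicity was tracked continuously in HEK293 cells by a DNA-binding dye excluded from viable cells. Compounds were transferred in DMSO 5 h after seeding; fluorescence was recorded at intervals up to 40 h.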

[20] = qHTS RealTime-Glo MT Cell Viability Assay in HepG2 cells - 40 hour (AID 1224870); also: nearly all actives have a fitted effect of over 50% in size
In short: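 HepG2 cells mixed with RealTime-Glo MT reagents (NanoLuc plus cell-permeant prosubstrate) were seeded at 600 cells/well, incubated 5 h at 37 C/5% CO2, then pinned with compounds in DMSO; nonlytic luminescence tracked viability during 40 h treatment.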
% is scaled to controls: 0 for no effect and ±100 for the full control effect.

Sequence of Luciferin 4-monooxygenase (Photinus pyralis) (P08659 whole entry, looked up): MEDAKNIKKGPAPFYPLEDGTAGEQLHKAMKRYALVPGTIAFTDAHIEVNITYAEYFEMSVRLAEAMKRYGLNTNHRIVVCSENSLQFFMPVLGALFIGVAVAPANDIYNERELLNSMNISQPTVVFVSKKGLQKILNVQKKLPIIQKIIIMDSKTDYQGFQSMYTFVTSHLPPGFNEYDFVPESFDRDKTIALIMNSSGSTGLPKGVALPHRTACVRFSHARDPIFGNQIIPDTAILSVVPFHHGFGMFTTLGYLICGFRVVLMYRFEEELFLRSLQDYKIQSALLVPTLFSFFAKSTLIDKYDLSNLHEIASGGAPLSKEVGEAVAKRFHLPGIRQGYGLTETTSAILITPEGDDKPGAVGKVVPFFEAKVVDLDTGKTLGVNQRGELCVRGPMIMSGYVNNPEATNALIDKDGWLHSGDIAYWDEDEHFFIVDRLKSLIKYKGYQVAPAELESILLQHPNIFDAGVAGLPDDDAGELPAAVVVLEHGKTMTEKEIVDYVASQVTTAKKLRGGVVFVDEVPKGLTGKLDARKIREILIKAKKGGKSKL
Sequence of Nuclear receptor subfamily 1 group I member 3 (Homo sapiens) (Q14994 whole entry, looked up): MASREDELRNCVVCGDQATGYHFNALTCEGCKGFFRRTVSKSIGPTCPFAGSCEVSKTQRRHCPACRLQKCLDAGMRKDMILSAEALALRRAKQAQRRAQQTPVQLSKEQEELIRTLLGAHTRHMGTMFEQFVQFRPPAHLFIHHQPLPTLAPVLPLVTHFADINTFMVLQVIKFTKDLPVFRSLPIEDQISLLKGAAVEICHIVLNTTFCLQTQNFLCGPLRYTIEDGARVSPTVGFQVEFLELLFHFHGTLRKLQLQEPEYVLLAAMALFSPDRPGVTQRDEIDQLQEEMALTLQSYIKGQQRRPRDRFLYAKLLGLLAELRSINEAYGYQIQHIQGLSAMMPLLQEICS
Sequence of Thyrotropin receptor (Homo sapiens) (P16473 whole entry, looked up): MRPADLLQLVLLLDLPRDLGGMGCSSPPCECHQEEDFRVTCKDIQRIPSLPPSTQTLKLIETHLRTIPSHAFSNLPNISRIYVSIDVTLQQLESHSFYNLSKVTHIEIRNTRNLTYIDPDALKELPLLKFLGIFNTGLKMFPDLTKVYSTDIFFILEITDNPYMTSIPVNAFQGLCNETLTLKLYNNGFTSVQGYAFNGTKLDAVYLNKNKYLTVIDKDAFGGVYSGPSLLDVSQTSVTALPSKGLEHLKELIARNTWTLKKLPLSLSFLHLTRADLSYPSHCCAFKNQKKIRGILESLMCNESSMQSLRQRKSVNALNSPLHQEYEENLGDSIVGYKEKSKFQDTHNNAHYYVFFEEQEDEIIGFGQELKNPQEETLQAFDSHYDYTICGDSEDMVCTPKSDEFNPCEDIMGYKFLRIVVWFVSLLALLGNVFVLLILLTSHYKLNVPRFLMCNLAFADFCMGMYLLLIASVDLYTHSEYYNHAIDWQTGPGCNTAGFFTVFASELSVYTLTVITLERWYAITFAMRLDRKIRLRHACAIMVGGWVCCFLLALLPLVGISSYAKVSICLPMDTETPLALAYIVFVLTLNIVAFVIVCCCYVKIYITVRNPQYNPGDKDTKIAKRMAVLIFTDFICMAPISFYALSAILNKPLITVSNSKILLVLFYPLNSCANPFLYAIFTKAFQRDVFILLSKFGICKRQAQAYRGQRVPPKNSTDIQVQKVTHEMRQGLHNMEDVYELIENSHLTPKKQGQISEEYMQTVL

CS(=O)(=O)c1ccc(C(=O)C2C(=O)CCCC2=O)c(Cl)c1COCC(F)(F)F
inactive: Potency [1] | Potency [2] | Potency [3] | Potency [4] | Potency [5] | Potency [6] | Potency [7] | Potency [8] | Potency [9] | Potency [10] | Potency [11] | outcome [12] | outcome [13] | Potency [14] | Potency [15] | activity change, positive = activation [16] -5.95% | Potency [17] | Potency [18] | outcome [19] | Potency [20]

O=C(CCl)NCO
inactive: Potency [1] | Potency [2] | Potency [3] | Potency [4] | Potency [5] | Potency [6] | Potency [7] | Potency [8] | Potency [9] | Potency [10] | Potency [11] | outcome [12] | outcome [13] | Potency [14] | Potency [15] | activity change, positive = activation [16] 7.02% | Potency [17] | Potency [18] | outcome [19] | Potency [20]

C=CCC1(C(C)CC)C(=O)NC(=O)NC1=O (stereo not drawn)
inactive: Potency [1] | Potency [2] | Potency [3] | Potency [4] | Potency [5] | Potency [6] | Potency [7] | Potency [10] | Potency [11] | outcome [12] | outcome [13] | Potency [14] | Potency [17] | Potency [18] | outcome [19] | Potency [20]

CCSC(=O)Cl
inactive: Potency [1] | Potency [2] | Potency [3] | Potency [4] | Potency [5] | Potency [6] | Potency [7] | Potency [8] | Potency [9] | Potency [10] | Potency [11] | outcome [12] | outcome [13] | Potency [14] | Potency [15] | activity change, positive = activation [16] 13.4% | Potency [17] | Potency [18] | outcome [19] | Potency [20]

BrCCc1ccccc1
inactive: Potency [1] | Potency [2] | Potency [3] | Potency [4] | Potency [5] | Potency [6] | Potency [7] | Potency [8] | Potency [9] | Potency [10] | Potency [11] | outcome [12] | outcome [13] | Potency [14] | Potency [15] | activity change, positive = activation [16] 0.561% | Potency [17] | Potency [18] | outcome [19] | Potency [20]

Cc1ccc(Cl)c(O)c1
inactive: Potency [1] | Potency [2] | Potency [3] | Potency [4] | Potency [5] | Potency [6] | Potency [7] | Potency [8] | Potency [9] | Potency [10] | Potency [11] | outcome [12] | outcome [13] | Potency [14] | Potency [15] | activity change, positive = activation [16] 6.81% [at 42.5 µM] | Potency [17] | Potency [18] | outcome [19] | Potency [20]

CN1C(=O)COc2c(C(=O)NC3CN4CCC3CC4)cc(Cl)cc21 (stereo not drawn)
inactive: Potency [1] | Potency [2] | Potency [3] | Potency [4] | Potency [5] | Potency [6] | Potency [7] | Potency [10] | Potency [11] | outcome [12] | outcome [13] | Potency [14] | Potency [17] | Potency [18] | outcome [19] | Potency [20]

N=C(N)[Se]
inactive: Potency [1] | Potency [2] | Potency [3] | Potency [4] | Potency [5] | Potency [6] | Potency [7] | Potency [10] | Potency [11] | outcome [12] | outcome [13] | Potency [14] | Potency [17] | Potency [18] | outcome [19] | Potency [20]

CCC(C)(C#N)N=NC(C)(C#N)CC (stereo not drawn)
inactive: Potency [1] | Potency [2] | Potency [3] | Potency [4] | Potency [5] | Potency [6] | Potency [7] | Potency [8] | Potency [9] | Potency [10] | Potency [11] | outcome [12] | outcome [13] | Potency [14] | Potency [15] | activity change, positive = activation [16] 3.15% | Potency [17] | Potency [18] | outcome [19] | Potency [20]

CCCN1CCC[C@@H]2Cc3nc(N)ncc3C[C@H]21
inactive: Potency [1] | Potency [2] | Potency [3] | Potency [4] | Potency [5] | Potency [6] | Potency [7] | Potency [8] | Potency [9] | Potency [10] | Potency [11] | outcome [12] | Potency [14] | Potency [15] | activity change, positive = activation [16] 3.55% [at 42.5 µM] | Potency [17] | Potency [18] | Potency [20]

C(COCC1CO1)OCC1CO1 (stereo not drawn)
inactive: Potency [1] | Potency [2] | Potency [3] | Potency [4] | Potency [5] | Potency [6] | Potency [7] | Potency [8] | Potency [9] | Potency [10] | Potency [11] | outcome [13] | Potency [14] | Potency [15] | activity change, positive = activation [16] 0.301% | Potency [17] | outcome [19] | Potency [20]

CCN(CCO)CCn1c(Cc2ccccc2)nc2c1c(=O)n(C)c(=O)n2C
inactive: Potency [1] | Potency [2] | Potency [3] | Potency [4] | Potency [5] | Potency [6] | Potency [7] | Potency [8] | Potency [9] | Potency [10] | Potency [11] | outcome [12] | outcome [13] | Potency [14] | Potency [15] | activity change, positive = activation [16] -1.48% [at 42.5 µM] | Potency [17] | Potency [18] | outcome [19] | Potency [20]

O=c1[nH]c2ccccc2o1
inactive: Potency [1] | Potency [2] | Potency [3] | Potency [4] | Potency [5] | Potency [6] | Potency [7] | Potency [9] | Potency [10] | Potency [11] | outcome [13] | Potency [14] | Potency [15] | activity change, positive = activation [16] -3.64% | Potency [17] | Potency [18] | outcome [19] | Potency [20]

C=CCCC#N
inactive: Potency [1] | Potency [2] | Potency [3] | Potency [4] | Potency [5] | Potency [6] | Potency [7] | Potency [10] | Potency [11] | outcome [12] | outcome [13] | Potency [14] | Potency [17] | Potency [18] | outcome [19] | Potency [20]
